# From PubChem BioAssay (NCATS)
# A number with no mark means an inactive call. The call rests on the fitted dose curve; in most records, active means well fitted curve in the direction sought with a large enough effect; inconclusive means small, poorly fitted or top-dose-only effect, or another doubt; inactive means no such curve, though single readings can be large or run the other way.
# Experiment: HepG2 viability counterscreen (readout 2: ATP content) against the NCATS DSHEA and TCM libraries (AID 1794840);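 further: HepG2 cells exposed to substances for about 24 h; 0% is about no effect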
# Conditions: ATP content luminescence; series mostly up to 27.3 µM; activity change, negative = cytotoxic: at the top concentration
# From the text: Assay Development and Screening Technology Laboratory (ADST)
# National Center for Advancing Translational Sciences (NCATS), Rockville, MD
# National Institute of Health (NIH), Bethesda, Maryland
# Dietary Supplements and Natural Products have minor oversight of their safety and efficacy. We assembled a collection of Dietary Supplements and Natural Products (DSNP) as well as Traditional Chinese Medicinal (TCM) Plant extracts, which were screened against an in vitro panel of assays, including a liver cytochrome p450 enzyme panel, CAR/PXR signaling pathways, and P-gp transporter assays, to assess their activity. This pipeline facilitated the interrogation of Natural Product-Drug Interaction (NaPDI) through prominent metabolizing pathways. In addition, we compared the activity profiles of the DSNP/TCM substances with those of an approved drug collection. Many of the approved drugs have well-annotated mechanisms of action (MOA) while the MOAs for most of the DSNP and TCM samples remain unknown. Based on the premise that compounds with similar activity profiles tend to share similar targets or MOA, we clustered the library activity profiles to identify overlap with the NCATS Pharmaceutical Collection to predict the MOAs of the DSNP/TCM substances. Overall, we highlight four significant bioactivity profiles (measured by p-values) as examples of this prediction. In addition, to assess broad cytotoxicity, we employed screening against a HepG2 cell line.
# To this end, we profiled both collections for potential CAR and/or PXR activity, employing a previously published 1536-well qHTS assay.
# PROTOCOL TABLE (as described by Inglese J, Shamu CE and Guy RK. 2007)
# SEQUENCE No. (e.g., 1, 2, 3, etc.); PARAMETER (e.g., Cells, Incubation, Reagent, etc.); VALUE; DESCRIPTION.
# 1; Cells; 5 uL; HepG2 cells, white solid-bottom tissue treated Greiner plate.
# 2; Incubation; 4 hrs; 37C, 95% humidity, 5% CO2.
# 3; Compounds; 23 nL; Kalypsis pin tool (Wako USA) equipped with a 1536-well pin head to transfer to the assay plates.
# 4; Incubation; 24 hrs; 37C, 95% humidity, 5% CO2.
# 5; Reagent; 1 uL; GF-AFC substrate.
# 6; Incubation; 30 min; 37C, 95% humidity, 5% CO2.
# 7; Read 1; Fluorescence; EnVision plate reader excitation 380 nm, emission 510 nm.
# 8; Reagent; 3 uL; CellTiter-Glo (Promega).
# 9; Centrifuge; 1000 RPM; 15 seconds.
# 10; Incubation; 30 min; room temperature.
# 11; Read 2; Luminescence; ViewLux plate reader.
# NOTES (numbers refer to Sequence numbers above)
# 1. 5 uL of HepG2 cells at 2 x 10^5 cells/mL (1,000 cells/well) were dispensed into a 1536-well white solid-bottom tissue treated plate (Greiner Bio-One) using a Multidrop Combi dispenser (Thermo Scientific). This assay use both GF-AFC substrate and Cell-Titer Glo (CTG), measuring cellular protease activity and ATP content, respectively.
# 2. Plates were incubated at 37C, 95% humidity, and 5% CO2 for ~4 hours to allow for cell attachment.
# 3. Compounds were transferred (16 nL) via pintool (Wako Automation), for a final concentration range for most substances of 15.6 nM - 31.3 uM.
# 4. Plates were incubated for ~24 hours.
# 5. 1 uL addition of GF-AFC substrate (final concentration 25 uM; MP Biomedicals).
# 6. Plates were incubated at 37C, 95% humidity, and 5% CO2 for 30 minutes.
# 7. After incubation, plates were read for fluorescence intensity (Ex/Em = 380 nm/510 nm) on an EnVision detector (PerkinElmer, Shelton, Connecticut).
# 8. Once the detection for fluorescence was completed, plates were dispensed with 3 uL of CellTiter-Glo (Promega, Madison, WI).
# 9. Plates were centrifuged for 15 seconds at 1,000 RPM's.
# 10. Plates were incubated for 30 minutes at room temperature.
# 11. Plates were then read for luminescence intensity on a ViewLux detector.
# Inglese J, Shamu CE and Guy RK, Reporting data from high throughput screening of small molecule libraries, Nature Chemical Biology, 2007, 3(8): 438-441. doi.org/10.1038/nchembio0807-438.
row,Structure (SMILES),"activity change, negative = cytotoxic"
1,CC1=CCC2CC1C2(C)C (stereo unspecified),1.81%
2,C=C1CC[C@H](O)C/C1=C\C=C1/CCC[C@]2(C)[C@@H]([C@H](C)CCCC(C)C)CC[C@@H]12,-1.9%
3,CC/C=C\C/C=C\C/C=C\C/C=C\C/C=C\C/C=C\CCC(=O)O,-8.17%
4,O=C(O)/C=C/c1ccccc1,-0.375% [at 46.6 µM]
5,CC[C@H](CC[C@@H](C)[C@H]1CC[C@H]2[C@@H]3CC=C4C[C@@H](O)CC[C@]4(C)[C@H]3CC[C@]12C)C(C)C,-4.52%
6,CC(C)=CCC/C(C)=C/CC/C(C)=C/CC/C(C)=C/CC1=C(C)C(=O)c2ccccc2C1=O,-4.17%
7,CCCCC/C=C\C/C=C\C/C=C\CCCCC(=O)O,-4.42% [at 3.42 µM]
8,CC/C=C\C/C=C\C/C=C\C/C=C\C/C=C\CCCC(=O)O,1.91%
9,CC(C)=CCC/C(C)=C/C=C/C(C)=C/C=C/C(C)=C/C=C/C=C(C)/C=C/C=C(C)/C=C/C=C(\C)CCC=C(C)C,-3.69%
10,CC/C=C\C/C=C\C/C=C\CCCCCCCC(=O)O,-9.15%
11,COC1=C(OC)C(=O)C(C/C=C(\C)CC/C=C(\C)CC/C=C(\C)CC/C=C(\C)CC/C=C(\C)CC/C=C(\C)CC/C=C(\C)CC/C=C(\C)CC/C=C(\C)CCC=C(C)C)=C(C)C1=O,-0.519%
12,C=C1CC[C@H](O)CC1=C/C=C1\CCC[C@]2(C)[C@@H]([C@H](C)/C=C/[C@H](C)C(C)C)CC[C@@H]12,4.43%
13,Oc1ccc(/C=C/c2cc(O)cc(O)c2)cc1,0.981%
14,CCCCCCCCCCCC(=O)OCC(O)CO (stereo unspecified),8.98%
15,Cc1ncc(C[n+]2csc(CCO)c2C)c(N)n1,-2.41%
16,Oc1cccc(O)c1O,2.43%
